Molecules are shown by their SMILES. The whole screen tested about 300,000 compounds, of which about 4,000 (1.3%) were called active. The sample holds actives, similar compounds and a random draw of the others, so the mix is not that of the screen.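 The calls were made as follows: active = mean replicate score, as percent of positive control median, at least 50; inconclusive = mean below 50 but one replicate at or above 50; inactive = mean and every replicate below 50.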

The assay can be described thus: kanamycin survival loss of SKKanGAS strain – BacTiter-Glo luminescence, streptokinase expression inhibitor project, primary screen (AID 1662).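 Also: strain carries kanamycin resistance gene driven by streptokinase promoter and grows in 40 µg/ml kanamycin; loss of luminescence reflects streptokinase promoter inhibition or plain growth inhibition; 0% = median of DMSO wells and 100% = positive control at its reference dose.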 To be noted: S. pyogenes SKKanGAS, kanamycin growth, 6 h, at 7.5 µM, active compounds read high.
As to `CSc1nc2ccccc2c(=O)n1Cc1ccc(F)cc1`, the inhibition was 18.7% (inactive).

Regarding `Cc1[nH]n(-c2cccc(Cl)c2)c(=O)c1-c1ccc(Cl)cc1`, the inhibition was 39.1% (inactive).

On to `CO/N=C/CC(=O)c1ccc(OC)cc1`, for which the inhibition was -3.09% (inactive).

For `COCCN(CCOC)C(=S)Nc1ccccc1Cl`, the inhibition was -4.57% (inactive).

As to `Cc1cccc(NC(=S)NCCN(C2CCCCC2)C2CCCC2)c1`, the inhibition is -5.79% (inactive).

Consider `COC(=O)N/N=C/c1cn(CCCOc2ccc(C)cc2)c2ccccc12`, for which the inhibition is 8.83% (inactive).

Consider `Cc1sc2nc(SCCO)n(-c3ccccc3)c(=O)c2c1C`, for which the inhibition was 7.52% (inactive).

For `CCOc1cc(N2CCOCC2)c(OCC)cc1NC(=O)c1ccc(C)s1`, the inhibition is -3.59% (inactive).

As to `O=C(O)c1cccc(N=NN2CCCCCC2)c1`, the inhibition was 5.53% (inactive).

For `COC(=O)c1ccc([C@@H](O)[C@H](C)C(=O)CC(=O)OC(C)(C)C)cc1`, the inhibition was -0.38% (inactive).

With `CCc1ccc(Oc2nc([N+](=O)[O-])nn2C)cc1`, the inhibition is 2.57% (inactive).

Turning to `O=C(O)/C=C/c1cn(Cc2ccccc2)nc1-c1cccs1`, the inhibition is 8.13% (inactive).

Take `CC1(C)C=C2[C@H]3CC[C@@H]4[C@@]5(C)CCC(=O)C(C)(C)[C@@H]5CC[C@@]4(C)[C@]3(C)CC[C@@]2(C(=O)O)CC1`: the inhibition was 96.7% (active).

Take `COc1ccc(S(=O)(=O)N2CCCCC2)cc1NC(=O)C1CC(=O)N(c2ccc3c(c2)OCCO3)C1` (stereo not given): the inhibition is 14.5% (inactive).

With `COc1cc2nc(CN(C)Cc3ccc(F)cc3)[nH]c(=O)c2cc1OC`, the inhibition was 16.4% (inactive).

As to `O=C(Nc1ccc2oc(-c3ccccc3F)nc2c1)c1ccco1`, the inhibition was -5.59% (inactive).

For `N=c1c2c(-c3ccccc3)c(-c3ccccc3)n(Cc3ccccc3)c2ncn1CCCO`, the inhibition is -1.98% (inactive).

Take `CC(=O)CCC(=O)c1ccc2ccccc2c1`: the inhibition was 3.19% (inactive).

With `COC(=O)Cn1cc(/C=C/[N+](=O)[O-])c2ccccc21`, the inhibition was 0.686% (inactive).

Regarding `O=C(Nc1ccc(Cl)cn1)Nc1cccs1`, the inhibition was -3.53% (inactive).

Turning to `O=c1[nH]c(CSc2ccccc2)nc2c1oc1ccccc12`, the inhibition is -3.16% (inactive).

In the case of `C=CC1=C(C(=O)O)N2C(=O)[C@@H](NC(=O)/C(=N/OCC(=O)O)c3csc(N)n3)[C@H]2SC1`, the inhibition is 109% (active).

As for `COCCSc1nnc(NC(=O)CCS(=O)(=O)Cc2ccccc2)s1`, the inhibition is -1.08% (inactive).

Take `CCCN(CCC)c1c([N+](=O)[O-])c(=O)oc2ccccc12`: the inhibition was -5.31% (inactive).

Consider `O=C(/C=C/c1ccc([N+](=O)[O-])o1)NNC(=O)c1ccc(F)cc1`, for which the inhibition was 52.7% (active).

On to `CN(C)c1ccc(/C=N/N(Cc2ccccc2)c2ccccc2)cc1`, for which the inhibition was -5.9% (inactive).

Turning to `NC(=O)NC(=O)CSc1nc2cc([N+](=O)[O-])ccc2n1-c1cccc(C(F)(F)F)c1`, the inhibition is 97.7% (active).

For `CC1CCCCC1NC(=O)CCS(=O)(=O)c1ccc2c(c1)NC(=O)CO2` (stereo not given), the inhibition was 6.59% (inactive).

In the case of `COc1ccc(C(CNC(=O)c2ccc(S(=O)(=O)Nc3ccccc3C)cc2)N2CCOCC2)cc1` (stereo not given), the inhibition is -13.5% (inactive).

Regarding `CC(CC(=O)Nc1cc(C(F)(F)F)ccc1Cl)c1ccccc1` (stereo not given), the inhibition was 24.4% (inactive).

Regarding `COc1ccccc1CNC(=O)CSc1nc(=O)n(Cc2ccncc2)c2c1CCC2`, the inhibition was 49.6% (active).

On to `O=C(C1CCCO1)N(c1ccc(F)cc1)C1C=CS(=O)(=O)C1` (stereo not given), for which the inhibition is -0.303% (inactive).

As to `COc1cccc2c(N/N=C/c3ccco3)cc(C)nc12`, the inhibition is -8.63% (inactive).

`CC(C)=N/N=C1/NC(=O)C(Cc2ccccc2)S1` (stereo not given): the inhibition is 0.633% (inactive).

For the compound `CC(C)(C)N1C(=O)[C@H]2[C@@H](c3ccc(Br)cc3)N3C(=O)N(c4cccc(Cl)c4)C(=O)[C@@]3(C)[C@H]2C1=O`, the inhibition was -0.18% (inactive).

Consider `CC(C)(C)c1cc(C(=O)N/N=C/c2ccc([N+](=O)[O-])s2)n[nH]1`, for which the inhibition is 51.8% (active).

As for `CCOC(=O)C1=C(C)Nc2sc(C(=O)c3ccc(Br)cc3)c(N)c2C1c1ccc(C(=O)OC)cc1` (stereo not given), the inhibition is 22% (inactive).

In the case of `COc1ccccc1N1CCN(c2ncnc3sc(C)c(-c4ccccc4)c23)CC1`, the inhibition was 35.4% (inactive).

Consider `Cc1ccc(C2Nc3cccc4cccc(c34)N2)cc1`, for which the inhibition is 9.05% (inactive).

In the case of `O=C(CN1C(=O)/C(=C/c2ccccc2F)Sc2ccccc21)NCc1cccnc1`, the inhibition was -8.35% (inactive).

In the case of `NC1=NC(=O)C(Cc2cccc(Cl)c2Cl)S1` (stereo not given), the inhibition was -7.45% (inactive).

Turning to `CCS(=O)(=O)Nc1cccc(-c2cc(-c3ccccc3)c3cc(C)ccc3n2)c1`, the inhibition is 97.3% (active).

Regarding `COCC1CCN(C(=O)CCc2nnc(C3(c4ccc(Cl)cc4)CCC3)o2)C1` (stereo not given), the inhibition is 49.5% (active).

As for `CSc1nc2ccc(NC(=O)c3c(F)cccc3F)cc2s1`, the inhibition is -1.79% (inactive).

As for `Cc1cccc(CSc2nnc(NC(=O)CSc3nnc(C)s3)s2)c1`, the inhibition was 7.83% (inactive).

Values taken from PubChem BioAssay AID1662 (Broad Institute, 2009).
